Measured values reported in PubChem BioAssay AID743100 (Vanderbilt Specialized Chemistry Center, 2013).
Values without a mark were called inactive. Activity calls are given as the source filed them.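 Rule for the calls: active = calcium response above 60% of the acetylcholine maximum at human M5, as a positive modulator; inactive = the rest.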

What follows are compounds tested against Muscarinic acetylcholine receptor M5 (Homo sapiens) (UniProt P08912) (assay: M5 muscarinic receptor positive allosteric modulators, cell-based, single concentration, CHO-K1 hM5, calcium flux (AID 743100)). Conditions: CHO-K1 hM5, Fluo-4 calcium flux, ACh EC20, stronger effect = higher value; at 10 µM unless noted.
Muscarinic acetylcholine receptor M5 (Homo sapiens), sequence (P08912 whole entry, looked up): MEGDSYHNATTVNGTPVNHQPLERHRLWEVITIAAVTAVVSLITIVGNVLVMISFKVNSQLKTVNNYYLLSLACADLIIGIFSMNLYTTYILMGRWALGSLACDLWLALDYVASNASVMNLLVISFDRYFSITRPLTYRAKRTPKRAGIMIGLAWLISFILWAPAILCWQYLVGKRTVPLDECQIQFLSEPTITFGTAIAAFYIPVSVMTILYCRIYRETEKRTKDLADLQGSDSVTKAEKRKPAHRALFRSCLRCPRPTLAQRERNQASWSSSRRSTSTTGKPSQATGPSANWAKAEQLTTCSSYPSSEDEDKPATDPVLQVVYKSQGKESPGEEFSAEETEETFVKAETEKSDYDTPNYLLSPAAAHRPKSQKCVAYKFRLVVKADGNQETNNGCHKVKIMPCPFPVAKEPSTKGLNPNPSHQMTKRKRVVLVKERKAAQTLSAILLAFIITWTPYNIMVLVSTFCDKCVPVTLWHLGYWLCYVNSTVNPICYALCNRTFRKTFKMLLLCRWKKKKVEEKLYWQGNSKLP
In the case of `CCN(Cc1ccccc1)C(=O)C1CCN(S(=O)(=O)c2ccc3c(c2)OCO3)CC1`, the % ACh max response was 62.9% (active).
`CCN(Cc1ccccc1)C(=O)C1CCN(S(=O)(=O)c2cccc(C(F)(F)F)c2)CC1` was tested, and the % ACh max response was 63.9% [at 30 µM] (active).
`CC(=O)N(Cc1ccccc1)CC1CCN(S(=O)(=O)c2ccc3cn[nH]c3c2)CC1` gave a % ACh max response of 11.4%.
For `COc1ccc(S(=O)(=O)N2CCC(C(=O)N(C)Cc3ccccc3)CC2)cc1`, the % ACh max response was 64.5% [at 30 µM] (active).
With `CCN(Cc1cccc(OC)c1)C(=O)C1CCN(S(=O)(=O)c2ccc3cn[nH]c3c2)CC1` the % ACh max response was 74.2% (active).
With `CCN(Cc1cccc(Cl)c1)C(=O)C1CCN(S(=O)(=O)c2ccc3cn[nH]c3c2)CC1` the % ACh max response was 73.9% (active).
For `CCN(Cc1ccccc1)C(=O)C1CCN(S(=O)(=O)c2ccccc2F)CC1`, the % ACh max response was 38.4% [at 30 µM].
With `CCN(Cc1ccccc1F)C(=O)C1CCN(S(=O)(=O)c2ccc3cn[nH]c3c2)CC1` the % ACh max response was 69.8% (active).
`CCN(Cc1ccccc1)C(=O)C1CCN(S(=O)(=O)c2ccc(Br)cc2)CC1` was tested, and the % ACh max response was 62.1% [at 30 µM] (active).
`CCN([C@H](C)c1ccccc1)S(=O)(=O)C1CCN(S(=O)(=O)c2ccc3occc3c2)CC1` was tested, and the % ACh max response was 14.6%.
For `CCN(Cc1ccccc1)C(=O)C1CCN(S(=O)(=O)c2ccc(OC)cc2)CC1`, the % ACh max response was 78.4% [at 30 µM] (active).
`CCN(CC1CCN(S(=O)(=O)c2cccc(OC)c2)CC1)C(=O)c1ccccc1` gave a % ACh max response of 15.2%.
Work on `CCN(CC1CCN(S(=O)(=O)c2ccc3c(c2)OCCO3)CC1)C(=O)c1ccccc1` yielded a % ACh max response of 11.3%.
`CC1c2ccccc2CCN1C(=O)C1CCN(S(=O)(=O)c2ccc3occc3c2)CC1` (centres undefined) showed a % ACh max response of 28.5%.
`CCN(Cc1cccc(C)c1)C(=O)C1CCN(S(=O)(=O)c2ccc3cn[nH]c3c2)CC1` was tested, and the % ACh max response was 85.8% (active).
`CCN(Cc1ccccc1C(F)(F)F)C(=O)C1CCN(S(=O)(=O)c2ccc3cn[nH]c3c2)CC1` was tested, and the % ACh max response was 84.2% (active).
`CCN(Cc1ccccc1Cl)C(=O)C1CCN(S(=O)(=O)c2ccc3cn[nH]c3c2)CC1` was tested, and the % ACh max response was 90.7% (active).
Compound `CCN(Cc1cccc(C(F)(F)F)c1)C(=O)C1CCN(S(=O)(=O)c2ccc3cn[nH]c3c2)CC1` has a % ACh max response of 35.4%.
In the case of `O=C1N(Cc2ccccc2C(F)(F)F)CCCC12CCN(S(=O)(=O)c1ccc3[nH]ncc3c1)CC2`, the % ACh max response was 22.6%.
